Source: PubChem (several laboratories)
Only some compounds are listed: those with a hit (about 3.1% of all), similar ones and a draw of the others.
HSP90 inh – blocks HSP90-mediated luciferase refolding in reticulocyte lysate; Rabbit reticulocyte lysate, luciferase refolding luminescence, 3 h; inhibition, % at 5.6 µM; 290,000 compounds, 0.91% hits; AID 1789;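 active = inhibition above the screen-wide mean plus 3 SD, computed separately per campaign, cut at about 16% in these data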;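 also: inhibitors lower the luminescence because luciferase stays unfolded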
HIF activator – HIF pathway transcriptional activation; U2OS HRE-luciferase reporter, luminescence; normalized: DMSO 0%, desferrioxamine 100%; activation, % at 7.5 µM (by protocol); 300,000 compounds, 0.32% hits;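 active = mean activation of at least 10% of the iron chelator positive control signal, with at least half of replicates also reaching 10%; inconclusive = mean and replicate majority disagree about reaching 10%; inactive = mean and most replicates under 10%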
HSF1 inh – HSF1 inhibition; 300,000 compounds, 0.77% hits; activity change, negative = inhibition, % at 7.5 µM (by protocol); AID 2098; NIH3T3-HGL HSE-luciferase, MG132-induced, luminescence 8 h; stronger effect = lower value;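 active = more than half of replicate wells show activity change below -50%, luminescence cut by over half; inconclusive = some wells, but at most half, below -50%; inactive = no replicate well below -50%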;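 also: luciferase reports HSF-1 transcriptional activity via heat shock element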
HSF1 activator – increases HSF-1 driven luciferase reporter signal. 300,000 compounds, 1.7% hits. NIH3T3-HGL HSF-1 luciferase reporter, MG132, 8 h; 100% = twice DMSO control signal. activation, % at 9 µM;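 active = mean replicate activation of at least 50% with a set share of replicates each reaching 50%; inconclusive = only one of those two conditions met; inactive = mean below 50% and too few replicates reaching it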
ARNT TACC3 PPI – disruptors of human ARNT/TACC3 interaction | 390,000 compounds, 0.66% hits | AlphaScreen His-ARNT PAS-B/GST-TACC3 binding, luminescence; TACC3 fragment carries E629A point mutation | Q9Y6A5 | inhibition, % at 9.99 µM;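 active = mean inhibition of replicates at least 50% and at least half of replicates each reaching 50%; inconclusive = half or more replicates reach 50% but mean below 50%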
Large screens that a line does not name were inactive.

Cc1ccc(OCC(=O)Nc2c[nH]c(=O)[nH]c2=O)cc1C	HSF1 inh -52
COCC(=O)Nc1ccc2c(c1)C(=O)N(C)[C@H]1CC[C@H](CC(=O)NCc3ccccc3)O[C@H]1CO2	none (no result: HSP90 inh, HIF activator, HSF1 inh, HSF1 activator)
O=C(CN1C(=O)NC2(CCCC2)C1=O)NCCN1C(=O)S/C(=C\c2ccccc2F)C1=O	HSF1 activator 55 (no result: HSP90 inh)
CC(C)Nc1nc(Cl)nc(N(C#N)CN2C(=O)c3ccccc3C2=O)n1	HSF1 activator 204
COCC#Cc1cnc2c(c1)C(=O)N([C@@H](C)CO)C[C@@H](C)[C@@H](CN(C)C(=O)C1CC1)O2	none (no result: HSP90 inh, HIF activator, HSF1 inh, HSF1 activator)
CCOC(=O)/C(C#N)=C/c1cc(C)n(-c2ccc(C)cc2)c1C	none
Nc1nc(CSc2ncn(-c3ccccc3)n2)cs1	HSF1 inh -86
O=C1NCC2=C1C(c1ccc(Br)cc1)Nc1ccccc1N2 (configuration not stated)	HSF1 activator 50.7, ARNT TACC3 PPI active
C[C@@H]1CN([C@@H](C)CO)C(=O)c2cc(NC(=O)Nc3ccc(F)cc3)ccc2O[C@@H](C)CCCCO[C@@H]1CN(C)Cc1ccccc1	none (no result: HSP90 inh, HIF activator, HSF1 inh, HSF1 activator)
CCNC(=O)Nc1ccc2c(c1)C(=O)N(C)[C@H]1CC[C@H](CC(=O)Nc3ccccc3)O[C@@H]1CO2	none (no result: HSP90 inh, HIF activator, HSF1 inh, HSF1 activator)
COc1cccc(NC(=S)N(CCCN2CCN(C)CC2)Cc2ccco2)c1	HSF1 activator 61.0
COc1ccc(/C=C/C(=O)Nc2cc(=O)n(C)c(=O)n2C)cc1	HSF1 activator 59.9
Cc1occc1C(=O)N=Nc1c(O)[nH]c2ccc(Br)cc12	HSF1 activator 50 (no result: ARNT TACC3 PPI)
C(=N\c1nccs1)/c1c[nH]c2ccccc12	ARNT TACC3 PPI 39.8
O=C(C[C@H]1CC[C@@H]2[C@H](COC[C@@H](O)CN2Cc2ccc(Oc3ccccc3)cc2)O1)N1CCCCC1	none (no result: HSP90 inh, HIF activator, HSF1 inh, HSF1 activator)
C[C@H](CO)N1C[C@H](C)[C@@H](CN(C)C(=O)c2cnccn2)Oc2ncc(-c3cccc(C#N)c3)cc2C1=O	none (no result: HSP90 inh, HIF activator, HSF1 inh, HSF1 activator)
CC(C)(O)C#Cc1ccc(C(=O)Nc2ccc3c(c2)OCO3)s1	HSF1 activator 60
O=[N+]([O-])c1ccccc1OCc1nc(-c2cccs2)no1	HSF1 activator 82
NC(=O)CNC(=O)c1cccc(Cl)c1	ARNT TACC3 PPI active
COc1ccc(S(=O)(=O)Nc2ccc3c(c2)CC(=O)N([C@H](C)CO)C[C@H](C)[C@@H](CN(C)S(=O)(=O)c2ccccc2)O3)cc1	none (no result: HSP90 inh, HIF activator, HSF1 inh, HSF1 activator)
O=C(c1ccc(F)cc1)N1CC[C@@H]2[C@@H](CO)Nc3ccc(-c4ccccc4F)cc3[C@@H]21	none (no result: HSP90 inh, HIF activator, HSF1 inh, HSF1 activator)
COc1cc(NC(=O)CSc2nnnn2-c2ccccc2)cc(OC)c1OC	HSF1 inh -64
Brc1ccc(OCCOCCOc2cccc3cccnc23)cc1	none
C[C@H](CO)N1C[C@H](C)[C@@H](CN(C)C(=O)C2CCOCC2)Oc2ncc(-c3ccccc3)cc2C1=O	none (no result: HSP90 inh, HIF activator, HSF1 inh, HSF1 activator)
CC(=O)c1sc(NCc2ccc(C)cc2)nc1C	HSF1 activator 65.1
CC(=O)Nc1cc(OC(C)=O)c2nonc2c1OC(C)=O	HSP90 inh 84.7 (no result: HIF activator, HSF1 inh, HSF1 activator)
Cn1c(NCc2ccc(Cl)cc2)nc2ccccc21	HSF1 activator 54
Cn1c(-c2sc3cc(C(F)(F)F)cnc3c2-c2cccnc2)n[nH]c1=S	HSF1 inh -85
O=C(O)c1cccc(S(=O)(=O)N2CCC(n3nnc4cc(C(F)(F)F)ccc43)CC2)c1	HSF1 activator 79 (no result: ARNT TACC3 PPI)
CC(=O)Nc1ccc(NC(=O)c2c([N+](=O)[O-])cnn2C)cc1	none (no result: ARNT TACC3 PPI)
COc1ccccc1NCC(=O)N/N=C/c1c(O)ccc2ccccc12	none
O=C(NC(CO)(CO)CO)c1coc(=O)c(Br)c1	HSF1 activator 65
COc1ccc(CNC(=O)C(c2ccc(C)o2)N(C(=O)c2csnn2)c2ccc(C(C)C)cc2)cc1 (configuration not stated)	HSF1 activator 71
CC(C)NC(=O)Nc1ccc2c(c1)CC(=O)N([C@H](C)CO)C[C@H](C)[C@@H](CN(C)Cc1ccc(C(F)(F)F)cc1)O2	none (no result: HSP90 inh, HIF activator, HSF1 inh, HSF1 activator)
CC(C)c1ccc(NC(=O)COc2ccc(F)cc2C(=O)c2cnn(-c3ccccc3)c2)cc1	HSF1 activator 60.4
CNC(=O)C[C@@H]1CC[C@@H]2[C@@H](COc3ccc(NC(=O)c4cccc(OC)c4)cc3C(=O)N2C)O1	none (no result: HSP90 inh, HIF activator, HSF1 inh, HSF1 activator)
COc1cc(C(=O)NCC2CCCO2)ccc1OCc1ccc(Cl)cc1Cl (configuration not stated)	HSF1 activator 72 (no result: HSP90 inh)
O=C([C@H]1N[C@H]2c3ccc(-c4ccccc4F)c(=O)n3C[C@H]2[C@@H]1CO)N1CCc2ccccc2C1	none (no result: HSP90 inh, HIF activator, HSF1 inh, HSF1 activator)
Cc1ccccc1OCC(=O)N/N=C1\CC(=O)CC(C)(C)C1	none
O=C(CSc1nccn(-c2ccc(F)c(F)c2)c1=O)NC1CCCC1	HSF1 activator 62 (no result: HSP90 inh)
COc1ccc(C(=O)n2nc(C)cc2Nc2ccccc2)cc1	HSF1 activator 52
CCCC(=O)Nc1ccc2c(c1)C(=O)N(C)[C@H]1CC[C@@H](CC(=O)Nc3cn(C)nc3C)O[C@@H]1CO2	none (no result: HSP90 inh, HIF activator, HSF1 inh, HSF1 activator)
C=CCOc1ccccc1CN(C(=O)CCl)c1ccc2c(c1)OCO2	HSF1 inh -93
O=C(c1cc(Cl)ccc1Cl)N1CCc2ccccc21	none
COCCNC(=O)C(c1ccc(C)cc1)N(C(=O)CCC(=O)Nc1ccccn1)c1ccccc1C (configuration not stated)	HSF1 activator 78
CCOC(=O)c1c(C)oc2c1cc(O)c1ccccc12	HSF1 activator 58
O=C1C2CC=CCC2C(=O)N1Cc1ccccc1 (configuration not stated)	none
COCCCNC(=S)Nc1cc(C)c(C)cc1C	none
Nc1ccc2oc(C3CCCCC3)nc2c1	HSF1 inh -91
C[C@@H]1CCCCO[C@@H](CN(C)S(=O)(=O)c2cccs2)[C@H](C)CN([C@H](C)CO)C(=O)c2cc(NC(=O)Nc3ccccc3)ccc2O1	none (no result: HSP90 inh, HIF activator, HSF1 inh, HSF1 activator)
O=C(CSc1n[nH]c(-c2ccccc2)n1)Nc1ccccc1O	HSF1 activator 65
C[C@@H]1CCCCO[C@H](CN(C)C(=O)c2ccccc2)[C@@H](C)CN([C@H](C)CO)C(=O)c2cc(NS(=O)(=O)c3ccc(Cl)cc3)ccc2O1	none (no result: HSP90 inh, HIF activator, HSF1 inh, HSF1 activator)
O=C(O)CCc1nc(-c2cccs2)no1	none
COc1ccc(NC(=O)Nc2cccc3c2O[C@@H](CN(C)Cc2ccccc2)[C@H](C)CN([C@H](C)CO)C3=O)cc1	none (no result: HSP90 inh, HIF activator, HSF1 inh, HSF1 activator)
O=C(NCC(=O)N(c1ccc(F)cc1)C(C(=O)NC1CCCC1)c1ccncc1)c1ccco1 (configuration not stated)	none
CCOc1ccc(Nc2ccnc3cc(Cl)ccc23)cc1	none
CCC(=O)NC(=S)Nc1ccc(S(=O)(=O)N2CCN(C)CC2)cc1	HSF1 activator 79
Cc1nn(C)cc1/C=N\NC(=O)c1ccc2c(c1)c(C)c(C)n2Cc1ccccc1	HSF1 activator 128
